The structures appear in SMILES notation. This is part of a sample that, as a whole, favours compounds with a hit. Of some 83,000 tested, about 20% had one in any assay.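 Compound tested at a single concentration for 48 hours in 96-well plates; a percent growth value below 10 was scored as active.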 Unmarked numbers belong to inactive results. Calls of active or inactive are those of the source.

Among the data in PubChem BioAssay (NCI) are growth values, retold here.

Some test systems named below: RPMI-8226 leukemia; OVCAR-8 ovarian; OVCAR-5 ovarian; OVCAR-4 ovarian; SK-OV-3 ovarian; IGROV1 ovarian; OVCAR-3 ovarian; HS 578T breast; NCI/ADR-RES ovarian; T-47D breast; BT-549 breast; MDA-MB-435 melanoma; SW-620 colon; MCF7 breast; HCT-116 colon; HCC-2998 colon; KM12 colon; SR leukemia.
Test in all cases: NCI-60 one-dose screen, 48 h (100 = growth as untreated, 0 = no growth, -100 = all killed)
Settings in all cases: 10 µM unless noted

Consider `CC/C=C\C/C=C\C[C@H](O)C/C=C1/C(=O)C=C[C@H]1C/C=C\CCC(=O)OC`, for which the growth was 3.22% [8.25 µM] (active) with RPMI-8226 leukemia; 15.3% [8.25 µM] with OVCAR-8 ovarian; 71.1% [8.25 µM] with OVCAR-5 ovarian; 43.3% [8.25 µM] in the assay on OVCAR-4 ovarian; 85.6% [8.25 µM] in the assay on SK-OV-3 ovarian; 37.3% [8.25 µM] in the assay with IGROV1 ovarian. Also, the growth in the assay on OVCAR-3 ovarian is 4.28% [8.25 µM] (active); in the assay with HS 578T breast it was 69.1% [8.25 µM]; in the assay with NCI/ADR-RES ovarian it was 39.8% [8.25 µM]; in the assay on T-47D breast, 16.7% [8.25 µM]; with BT-549 breast, 14.6% [8.25 µM]; in the assay with MDA-MB-435 melanoma it was -14.1% [8.25 µM] (active). Moreover, the growth in the assay on SW-620 colon is 6.55% [8.25 µM] (active); in the assay on MCF7 breast, 28.1% [8.25 µM]; in the assay on HCT-116 colon, -41.6% [8.25 µM] (active); in the assay with HCC-2998 colon it was 61.2% [8.25 µM]; in the assay with KM12 colon, 3.51% [8.25 µM] (active).
On to `CN1C(=O)[C@H]2c3c1cccc3[C@@]13NC(=O)O[C@H]1[C@H](CCC3(C)C)C2(C)C`, for which the growth with RPMI-8226 leukemia is 97%; in the assay on OVCAR-8 ovarian it was 96.1%; in the assay with OVCAR-5 ovarian, 101%; in the assay with OVCAR-4 ovarian, 99%; in the assay with SK-OV-3 ovarian, 120%; with IGROV1 ovarian it was 107%. Also, the growth was 103% in the assay with OVCAR-3 ovarian; 89.1% in the assay on HS 578T breast; 98.8% in the assay on NCI/ADR-RES ovarian; 87.8% with T-47D breast; 102% with BT-549 breast; 102% in the assay on MDA-MB-435 melanoma. Moreover, the growth is 114% in the assay with SW-620 colon; 99.7% with MCF7 breast; 103% in the assay with HCT-116 colon; 106% in the assay with HCC-2998 colon; 103% in the assay on KM12 colon.
In the case of `Nc1c(C(=O)Nc2cccc(C(F)(F)F)c2)sc2nc3c(cc12)CCCCC3`, the growth in the assay on SR leukemia was 33.3%; with OVCAR-8 ovarian, 21.3%; in the assay with OVCAR-5 ovarian it was 35.5%; with SK-OV-3 ovarian it was -21.4% (active); with IGROV1 ovarian, -17.4% (active); with OVCAR-3 ovarian it was 3.45% (active). Also, the growth was 16.6% with HS 578T breast; 17.1% with NCI/ADR-RES ovarian; -11.6% (active) in the assay on T-47D breast; 25.2% with BT-549 breast; 32.7% with MDA-MB-435 melanoma; 58.3% in the assay with SW-620 colon. For the same compound, the growth is -7.78% (active) in the assay on HCT-116 colon, 46.9% with HCC-2998 colon and 35.7% with KM12 colon.
Take `Cc1cc(-c2ccccc2)c(C)n1Cc1ccc(Cl)cc1`: the growth with RPMI-8226 leukemia was 44.1%; in the assay with OVCAR-8 ovarian, 47.2%; with OVCAR-5 ovarian it was 64.5%; in the assay on OVCAR-4 ovarian, 61.6%; in the assay on SK-OV-3 ovarian, 62.2%; in the assay with IGROV1 ovarian it was 50.4%. Also, the growth with OVCAR-3 ovarian was 27.3%; with HS 578T breast, 50.6%; in the assay on NCI/ADR-RES ovarian, 14%; in the assay on T-47D breast, 50.5%; in the assay with BT-549 breast, 37.7%; with MDA-MB-435 melanoma, -18.4% (active). The growth is 22.7% in the assay on SW-620 colon; 23.5% with MCF7 breast; 15% in the assay on HCT-116 colon; 74.2% with HCC-2998 colon; 27.6% with KM12 colon.
As for `O=C(CNC1CCCCC1)Nc1ccc(-c2nc3ccccc3s2)cc1`, the growth was 77.6% in the assay with RPMI-8226 leukemia; 99.3% in the assay on OVCAR-8 ovarian; 94.7% in the assay on OVCAR-5 ovarian; 84.4% with OVCAR-4 ovarian; 90.8% with SK-OV-3 ovarian; 100% in the assay with IGROV1 ovarian. Also, the growth is 94% in the assay on OVCAR-3 ovarian; 84.3% with HS 578T breast; 89% in the assay with NCI/ADR-RES ovarian; 69.1% with T-47D breast; 87.6% in the assay with BT-549 breast; 90.4% in the assay on MDA-MB-435 melanoma. The growth was 100% in the assay with SW-620 colon; 28% in the assay with MCF7 breast; 77% in the assay with HCT-116 colon; 87.3% in the assay on HCC-2998 colon; 83.9% in the assay with KM12 colon.
For `COc1ccc(-c2nc(-c3ccccc3)c(-c3ccccc3)n2C2CC2)cc1OC1CCCCC1`, the growth is 48.7% in the assay on RPMI-8226 leukemia; 55.4% with OVCAR-8 ovarian; 83% with OVCAR-5 ovarian; 67.9% with OVCAR-4 ovarian; 89.4% in the assay with SK-OV-3 ovarian; 63.1% in the assay on IGROV1 ovarian. Also, the growth was 58.4% with OVCAR-3 ovarian; 73.8% in the assay with HS 578T breast; 55.3% in the assay on NCI/ADR-RES ovarian; 58.4% in the assay with T-47D breast; 97.3% in the assay on BT-549 breast; 72.5% in the assay on MDA-MB-435 melanoma. Further, the growth in the assay on SW-620 colon was 58.2%; with MCF7 breast, 52%; in the assay with HCT-116 colon it was 38.8%; in the assay with HCC-2998 colon, 83.2%; with KM12 colon, 62.2%.
On to `CCC(=O)Oc1ccc2c(c1)CC[C@@H]1[C@@H]2CC[C@]2(C)C[C@H](OC(=O)CC)C[C@@H]12`, for which the growth was 67% in the assay with RPMI-8226 leukemia; 87.9% with OVCAR-8 ovarian; 98.4% in the assay on OVCAR-5 ovarian; 79% with OVCAR-4 ovarian; 56% with SK-OV-3 ovarian; 77.6% in the assay on IGROV1 ovarian. For the same compound, the growth in the assay on OVCAR-3 ovarian is 68.8%; with HS 578T breast it was 59.7%; in the assay with NCI/ADR-RES ovarian, 54.2%; in the assay with T-47D breast, 83.7%; in the assay with BT-549 breast, 60.1%; in the assay on MDA-MB-435 melanoma, 0.38% (active). For the same compound, the growth in the assay with SW-620 colon was 48.2%; with MCF7 breast, 68.5%; in the assay on HCT-116 colon, 50.5%; with HCC-2998 colon, 85%; in the assay on KM12 colon it was 53.5%.
With `Nc1c(C(=O)Nc2c(Cl)cccc2Cl)sc2nc3c(cc12)CCCCC3`, the growth in the assay with SR leukemia was 16.7%; in the assay with OVCAR-8 ovarian, 51.8%; in the assay on OVCAR-5 ovarian, 79.8%; in the assay with SK-OV-3 ovarian, 56.6%; in the assay on IGROV1 ovarian, 73%; with OVCAR-3 ovarian, 52.8%. Besides, the growth in the assay on HS 578T breast is 59%; in the assay on NCI/ADR-RES ovarian, 53.5%; in the assay with T-47D breast it was 57.7%; in the assay on BT-549 breast, 52.6%; in the assay on MDA-MB-435 melanoma it was 9.69% (active); in the assay with SW-620 colon it was 46.1%. The values for the growth with HCT-116 colon, in the assay on HCC-2998 colon and in the assay with KM12 colon were 62.3%, 57% and 53.6%, respectively.
With `CSc1ccccc1C#C/C=C\C#Cc1ccccc1N1CCCCC1=O`, the growth is 64.3% in the assay on RPMI-8226 leukemia; 103% in the assay on OVCAR-8 ovarian; 96.7% in the assay with OVCAR-5 ovarian; 102% in the assay with OVCAR-4 ovarian; 109% in the assay on SK-OV-3 ovarian; -29.6% (active) in the assay with IGROV1 ovarian. The growth in the assay with OVCAR-3 ovarian was 97.6%; in the assay with HS 578T breast, -20.4% (active); in the assay with NCI/ADR-RES ovarian, 102%; in the assay on T-47D breast, 95.1%; in the assay on BT-549 breast it was 92.1%; in the assay with MDA-MB-435 melanoma, 107%. Further, the growth in the assay with SW-620 colon is 100%; with MCF7 breast it was 94.9%; with HCT-116 colon, 95%; in the assay with HCC-2998 colon, 99.9%; in the assay on KM12 colon it was 114%.
